Reference: PubChem BioAssay (NCI)
The panel holds about 83,000 compounds, 20% with a hit somewhere; the sample as a whole holds those more often.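 The endpoint reported here, percent growth, reads 100 for growth as untreated, 0 for no net growth and -100 for all cells dead.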 Unmarked numbers belong to inactive results. The source made the active and inactive calls. The calls were made as follows: active = growth percent below 10; inactive = the rest.

Assays:
Experiment in all cases: NCI-60 one-dose screen, 48 h (100 = growth as untreated, 0 = no growth, -100 = all killed)
Settings in all cases: 10 µM
[1] = tested on: SK-MEL-2 melanoma
[2] = tested on: EKVX NSCLC
[3] = tested on: SN12C renal
[4] = tested on: UO-31 renal
[5] = tested on: TK-10 renal
[6] = tested on: ACHN renal
[7] = tested on: CAKI-1 renal
[8] = tested on: A498 renal
[9] = tested on: CCRF-CEM leukemia
[10] = tested on: MOLT-4 leukemia
[11] = tested on: SR leukemia
[12] = tested on: RPMI-8226 leukemia
[13] = tested on: OVCAR-8 ovarian
[14] = tested on: OVCAR-5 ovarian
[15] = tested on: OVCAR-4 ovarian
[16] = tested on: SK-OV-3 ovarian
[17] = tested on: IGROV1 ovarian
[18] = tested on: OVCAR-3 ovarian
[19] = tested on: HS 578T breast
[20] = tested on: NCI/ADR-RES ovarian

CN1CCN(Cc2ccc(C(=O)Nc3cccc(Nc4ccc5c(O)cccc5n4)c3)cc2C(F)(F)F)CC1
growth [1]: -75.9% (active) | growth [2]: -45.6% (active) | growth [3]: 1.56% (active) | growth [4]: -20.2% (active) | growth [5]: -21% (active) | growth [6]: -23.4% (active) | growth [7]: -38.3% (active) | growth [8]: -33.2% (active) | growth [9]: 5.12% (active) | growth [10]: -2.84% (active) | growth [11]: 4.88% (active) | growth [12]: -10.6% (active) | growth [13]: -19.5% (active) | growth [14]: -48.7% (active) | growth [15]: -13.1% (active) | growth [16]: -46.6% (active) | growth [17]: -54.6% (active) | growth [18]: -23% (active) | growth [19]: -37.5% (active) | growth [20]: -0.427% (active)

Cc1ccn2c(C(=O)c3ccccc3)cc(-c3cc(-c4ccc(N(C)C)cc4)c(C#N)c(N)n3)c2c1
growth [1]: 80.9% | growth [2]: 88.6% | growth [3]: 61.9% | growth [4]: 65.4% | growth [5]: 85.7% | growth [6]: 31.2% | growth [7]: 52.7% | growth [8]: 111% | growth [9]: 96.5% | growth [10]: 82.9% | growth [11]: 75.9% | growth [12]: 82.5% | growth [13]: 15.1% | growth [14]: 83.4% | growth [15]: 45.5% | growth [16]: 65.2% | growth [17]: 86.3% | growth [18]: 58.2% | growth [19]: 33.2% | growth [20]: 50.8%

O=C(/C=C/Nc1ccccc1)c1ccc2c(c1)Nc1ccccc1S2
growth [1]: 78.1% | growth [2]: 81.4% | growth [3]: 69.2% | growth [4]: 93.1% | growth [5]: 96.2% | growth [6]: 84.3% | growth [7]: 91.5% | growth [8]: 120% | growth [9]: 94.2% | growth [10]: 89.7% | growth [11]: 87.8% | growth [12]: 90.9% | growth [13]: 33.5% | growth [14]: 87.7% | growth [15]: 49.2% | growth [16]: 86.3% | growth [17]: 87.3% | growth [18]: 91.1% | growth [19]: 63% | growth [20]: 61.2%

O=C(Cn1nc(-c2ccccc2)ccc1=O)NNC(=S)NC1CCCCC1
growth [1]: 109% | growth [2]: 98.6% | growth [3]: 101% | growth [4]: 81.2% | growth [5]: 109% | growth [6]: 102% | growth [7]: 98.6% | growth [8]: 121% | growth [9]: 103% | growth [10]: 106% | growth [11]: 89.4% | growth [12]: 97% | growth [13]: 112% | growth [14]: 105% | growth [15]: 114% | growth [16]: 112% | growth [17]: 104% | growth [18]: 122% | growth [19]: 101% | growth [20]: 105%

CN1C(=O)N(C)C2SC(N/N=C/c3ccccc3F)=NC21 (stereo not given)
growth [1]: 56.4% | growth [2]: 86.4% | growth [3]: 71.3% | growth [4]: 60.6% | growth [5]: 83.6% | growth [6]: 85.5% | growth [7]: 67.4% | growth [8]: 82.4% | growth [9]: 67.3% | growth [10]: 44.5% | growth [11]: 16.4% | growth [12]: 90.9% | growth [13]: 88.4% | growth [14]: 86.7% | growth [15]: 92.7% | growth [16]: 88% | growth [17]: 56.6% | growth [18]: 6.19% (active) | growth [19]: 85.6% | growth [20]: 30.6%

O=C(Nc1nc2ccccc2s1)c1ccc(Br)cc1
growth [1]: 96.1% | growth [2]: 63.5% | growth [3]: 89.9% | growth [4]: 76.1% | growth [5]: 104% | growth [6]: 94.8% | growth [7]: 91.1% | growth [8]: 115% | growth [9]: 85.6% | growth [10]: 74.3% | growth [11]: 80.1% | growth [12]: 64.2% | growth [13]: 98.5% | growth [14]: 92.9% | growth [15]: 80.6% | growth [16]: 104% | growth [17]: 75.1% | growth [18]: 111% | growth [19]: 95.5% | growth [20]: 76.7%

N#Cc1ccc(-c2nn(-c3ccc(C(=O)O)cc3)cc2CNc2cc(Cl)cc(C(F)(F)F)c2)cc1
growth [1]: 8.11% (active) | growth [2]: 22.8% | growth [3]: 18.4% | growth [4]: 25% | growth [5]: 63.5% | growth [6]: 17.3% | growth [7]: 20.8% | growth [8]: 39.8% | growth [9]: 5.2% (active) | growth [10]: 6.25% (active) | growth [11]: 1.72% (active) | growth [12]: 1.01% (active) | growth [13]: 20.1% | growth [14]: 59.8% | growth [15]: 27.8% | growth [16]: 55.2% | growth [17]: 34.7% | growth [18]: 22% | growth [19]: -0.292% (active) | growth [20]: 1.78% (active)

C=CCn1c(SCC(=O)Nc2ccc(C(=O)/C=C/c3ccccc3)cc2)nnc1-c1c[nH]c2ccccc12
growth [1]: 58.3% | growth [2]: 40.9% | growth [3]: 68.3% | growth [4]: 31.2% | growth [5]: 89.2% | growth [6]: 52.2% | growth [7]: 57.3% | growth [8]: 109% | growth [9]: 55.4% | growth [10]: 33.2% | growth [11]: 31.4% | growth [12]: 2.87% (active) | growth [13]: 64.7% | growth [14]: 102% | growth [15]: 61.9% | growth [16]: 86.8% | growth [17]: 42% | growth [18]: 41.4% | growth [19]: 70.5% | growth [20]: 85.4%

Cc1ccc(/C=C/C(=O)c2ccc(NC(=O)CSc3nnc(-c4c[nH]c5ccccc45)n3-c3ccccc3)cc2)cc1
growth [1]: 90.5% | growth [2]: 77% | growth [3]: 76.1% | growth [4]: 55.3% | growth [5]: 107% | growth [6]: 78.3% | growth [7]: 80.6% | growth [8]: 111% | growth [9]: 93.7% | growth [10]: 68.3% | growth [11]: 72.4% | growth [12]: 4.29% (active) | growth [13]: 96.4% | growth [14]: 103% | growth [15]: 85.2% | growth [16]: 106% | growth [17]: 93.1% | growth [18]: 83.2% | growth [19]: 83.8% | growth [20]: 93.6%

O=C(NO)c1ccc(CN2CCN(c3nc(-c4ccccc4)c4ccccc4n3)CC2)cc1
growth [1]: 67.4% | growth [2]: 16% | growth [3]: 15.9% | growth [4]: -11.6% (active) | growth [5]: 19.7% | growth [6]: 4.08% (active) | growth [7]: 6.42% (active) | growth [8]: 61.4% | growth [9]: 12% | growth [10]: 22.9% | growth [11]: 8.6% (active) | growth [12]: 24.5% | growth [13]: 8.54% (active) | growth [14]: 19.3% | growth [15]: 22.7% | growth [16]: -22.2% (active) | growth [17]: 17.8% | growth [18]: 27.6% | growth [19]: 49.1% | growth [20]: -36.1% (active)

CCCCSc1nc(Nc2ccc(/C(C)=N/NC(N)=S)cc2)c(C#N)c(-c2ccc(OC)cc2)n1
growth [1]: 104% | growth [2]: 79.4% | growth [3]: 7.27% (active) | growth [4]: -19.7% (active) | growth [5]: -0.624% (active) | growth [6]: 55.2% | growth [7]: 51.6% | growth [8]: 32.2% | growth [9]: 86.2% | growth [10]: 67.7% | growth [11]: 40.2% | growth [12]: 67.8% | growth [13]: 11.8% | growth [14]: 130% | growth [15]: -43.9% (active) | growth [16]: 94.9% | growth [17]: 68.4% | growth [18]: -27.2% (active) | growth [19]: 20.3% | growth [20]: 25.8%

CCCSc1nc(NC2CC2)c(C#N)c(-c2ccc(OC)cc2)n1
growth [1]: 118% | growth [2]: 101% | growth [3]: 91.9% | growth [4]: 93.6% | growth [5]: 106% | growth [6]: 85.2% | growth [7]: 86.9% | growth [8]: 100% | growth [9]: 97.1% | growth [10]: 100% | growth [11]: 98.4% | growth [12]: 96.6% | growth [13]: 69.2% | growth [14]: 105% | growth [15]: 84.5% | growth [16]: 115% | growth [17]: 108% | growth [18]: 93.5% | growth [19]: 105% | growth [20]: 68.7%

O=S(=O)(Nc1ncccn1)c1ccc(-n2c(-c3ccc(Br)cc3)nc(-c3ccccc3)c2-c2ccccc2)cc1
growth [1]: 56.8% | growth [2]: 16.1% | growth [3]: 35.9% | growth [4]: 20.1% | growth [5]: 56.7% | growth [6]: 38.5% | growth [7]: 23.7% | growth [8]: -1.34% (active) | growth [9]: 18.6% | growth [10]: 22.4% | growth [11]: 45.2% | growth [12]: 33.8% | growth [13]: 50.5% | growth [14]: 70.5% | growth [15]: 57.7% | growth [16]: 76.4% | growth [17]: 51.6% | growth [18]: 48.2% | growth [19]: 20.4% | growth [20]: 33.6%

O=C1CCC(N2Cc3cc(CC(=O)Nc4ccc(N5CCCCC5)cc4)ccc3C2=O)C(=O)N1 (stereo not given)
growth [1]: 74.7% | growth [2]: 83.4% | growth [3]: 46.7% | growth [4]: 21% | growth [5]: 67.5% | growth [6]: 92.4% | growth [7]: 87.6% | growth [8]: 12.7% | growth [9]: 16.9% | growth [10]: -7.39% (active) | growth [11]: 77.2% | growth [12]: 66.4% | growth [13]: 20.9% | growth [14]: 70.5% | growth [15]: 31.1% | growth [16]: 61% | growth [17]: 31.8% | growth [18]: 53.9% | growth [19]: 27.4% | growth [20]: 25.2%

O=c1[nH]c2ccc(Cl)cc2cc1CSc1ccc(Nc2nccc(-c3ccc4ccccc4c3)n2)cc1
growth [1]: 97.2% | growth [2]: 83.6% | growth [3]: 62.6% | growth [4]: 96.2% | growth [5]: 79.8% | growth [6]: 100% | growth [7]: 97.1% | growth [8]: 119% | growth [9]: 80% | growth [10]: 80.5% | growth [11]: 88% | growth [12]: 69.1% | growth [13]: 9.55% (active) | growth [14]: 95% | growth [15]: -25.7% (active) | growth [16]: 126% | growth [17]: 99.4% | growth [18]: -1.45% (active) | growth [19]: 66.2% | growth [20]: 59.8%
